Screens (PubChem BioAssay)
S2 tox – reduces viability in counter-screen for ATXN expression inhibitors | S2 cells (HEK-293 line with an ATXN2-luciferase reporter) viability, CellTiter-Fluor protease fluorescence, 24 h | Potency, µM (highest dose often 56.7 µM), actives largely listed as cytotoxic | 400,000 compounds, 0.49% hits; also: potency is read from the fitted curve at half-maximal effect; nearly all actives have a fitted effect of over 40% in size
D3 ag – activates the human D3 dopamine receptor. 410,000 compounds, 0.58% hits. max activation, %. D3R DiscoveRx beta-arrestin cells, luminescence, 90 min. P35462; in the data active = max activation above about 30%; also: 0% is about no effect
Target sequence (P35462 whole entry, looked up): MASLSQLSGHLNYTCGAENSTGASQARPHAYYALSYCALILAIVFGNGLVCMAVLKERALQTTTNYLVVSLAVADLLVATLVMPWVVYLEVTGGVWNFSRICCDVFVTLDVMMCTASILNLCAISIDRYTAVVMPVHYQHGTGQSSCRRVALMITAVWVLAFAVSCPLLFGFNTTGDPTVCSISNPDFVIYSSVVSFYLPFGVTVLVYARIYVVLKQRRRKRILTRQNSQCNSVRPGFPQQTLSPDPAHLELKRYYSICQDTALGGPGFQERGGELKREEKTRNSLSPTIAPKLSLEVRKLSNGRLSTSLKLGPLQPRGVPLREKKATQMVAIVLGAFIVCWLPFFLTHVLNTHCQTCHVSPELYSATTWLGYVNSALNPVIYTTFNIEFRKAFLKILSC
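Agonist mode: compounds and dopamine controls were applied to plated cells for 90 min at 37 degrees C after an overnight attachment at 1500 cells/well. Luminescent read-out followed 30 - 60 minutes at room temperature with DiscoveRx detection reagent.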
IL1B secr inh – inflammasome signaling inhibition, IL-1 beta readout; THP-1 LPS/ATP IL-1B secretion, AlphaLISA, 16 h; active compounds read low; AID 743279; 360,000 compounds, 4.7% hits; activity change, % at 57.5 µM; in the data active = activity change below about -50%; inconclusive = mostly about -30% to -49%; also: % is scaled to controls: 0 for no effect and ±100 for the full control effect
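Secreted IL-1B measured by AlphaLISA bead assay after 16 h compound exposure of THP-1 cells; compounds (final up to 57.5 uM) added 1 h before LPS (250 ng/mL) and ATP (1.25 mM) stimulation; lower signal means less secretion.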
ATXN2 expr inh – inhibitors of ATXN2 expression; HEK-293 ATXN2-luciferase reporter, luminescence, 24 h; Potency, µM (top dose mostly 57 µM), inactives show top-dose activity change, negative = inhibition, most hits filed as inhibitors; 360,000 compounds, 0.72% hits; AID 1745845; also: potency is read from the fitted curve at half-maximal effect; % is scaled to controls: 0 for no effect and ±100 for the full control effect; nearly all actives have a fitted effect of over 55% in size
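qHTS (up to 57 uM final) was run with 24 h compound exposure of reporter cells at 37 °C. Each well was multiplexed: SteadyGlo luminescence measured ATXN2-luciferase expression after a fluorogenic Gly-Phe-AFC viability readout (25 uM final).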
D3 antag – D3 dopamine receptor (human) antagonism | P35462 | D3R cells, DiscoveRx beta-arrestin luminescence, antagonist mode; active compounds read low | max response, negative = inhibition, % | 360,000 compounds, 2.5% hits | AID 652054; in the data active = max response below about -50%; inconclusive = no clear call, values can overlap the other calls; also: % is scaled to controls: 0 for no effect and ±100 for the full control effect
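Cells expressing the human receptor were seeded at 1500 cells/well, incubated overnight at 37 degrees C in 5% CO2, then exposed to library compounds with dopamine controls for 90 minutes at 37 degrees C before luminescent detection.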
Integrin act MD – activates integrin-mediated alleviation for muscular dystrophy. Potency, µM (highest dose often 38.3 µM), inactives show at the highest dose activation, most hits filed as activators. 350,000 compounds, 0.064% hits. AID 624291. alpha7betagal myoblasts, beta-gal FDG fluorescence, 48 h;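 also: potency is read from the fitted curve at half-maximal effect; 100% = response of the positive control SU9516; nearly all actives have a fitted effect of over 60% in size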
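Alpha7betagal+/- myoblasts (passage 13) were plated 16-24 hr, then exposed to compounds (1:260 dilution of DMSO stock) for 48 hours at 37C. After MPER lysis, β-galactosidase reporter activity was read as FDG fluorescence (ex 480/em 540) after 30 minutes.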
* hit, by the source's call; [ ] = another dose, or the depositor's remark. Rows were chosen to be rich in hits. Some 7% of all compounds tested hit in one or more screens of this group. Unless noted, calls follow the shape of the dose curve; as a rule, active = well fitted curve in the direction sought with a large enough effect; inconclusive = small, poorly fitted or top-dose-only effect, or another doubt; inactive = no such curve, though single readings can be large; an effect the other way counts as inactive or inconclusive.

OC(c1cc(-c2ccc(C(F)(F)F)cc2)nc(C(F)(F)F)c1)C1CCCCN1 (centres undefined) was read as S2 tox 3.2µM*, D3 ag 0, IL1B secr inh -104*, D3 antag 21 and Integrin act MD -61%.
For O=C(CCCN1C(=O)/C(=C/c2cccc(Br)c2)SC1=S)NCCCN1CCOCC1 the results were S2 tox inconclusive, D3 ag 0, IL1B secr inh -96*, ATXN2 expr inh -18%, D3 antag -8 and Integrin act MD -66%.
`O=C(Nc1ccccc1)c1[nH]ncc1[N+](=O)[O-]` gave S2 tox inactive, D3 ag 2, IL1B secr inh 0, ATXN2 expr inh 13%, D3 antag -63* and Integrin act MD -3%.
For CCN(CC)S(=O)(=O)c1cc(OC)ccc1N=Nc1ccc(O)c2ncccc12 the results were D3 ag -7, IL1B secr inh 34, D3 antag -108* and Integrin act MD -41%.
Screening CCc1nc2ccc(C(=O)N(CC)CCN(C)C)cn2c1N(C)Cc1cccs1 returned S2 tox inactive, D3 ag -15, IL1B secr inh -14, ATXN2 expr inh -3% and D3 antag -18.
Screening CC1(C(=O)Nc2cnc3ccccc3c2)CCN1C(=O)CCc1ccccc1 (centres undefined) returned S2 tox inactive, D3 ag 54*, IL1B secr inh -16, ATXN2 expr inh -14% and D3 antag 0.
`CCN(CC)CCCN(Cc1cc2cc3c(cc2[nH]c1=O)OCO3)C(=S)Nc1ccccc1` gave S2 tox inconclusive, D3 ag -15, IL1B secr inh -65*, ATXN2 expr inh -8%, D3 antag 3 and Integrin act MD -22%.
For O=C(Nc1nnc(-c2ccc(Cl)cc2)o1)C1CCCCC1 the results were S2 tox inactive, D3 ag -2, IL1B secr inh 8, ATXN2 expr inh -4%, D3 antag -14 and Integrin act MD -15%.
`COCCNc1nc2cc(-c3cccc(C(F)(F)F)c3)sc2c(=O)n1C` gave S2 tox inactive, D3 ag -6, IL1B secr inh 72, ATXN2 expr inh 8% and D3 antag 2.
Screening COc1ccc(C(=O)CCN2CCCCCC2)cc1 returned S2 tox inconclusive, D3 ag -57, IL1B secr inh -4, ATXN2 expr inh inconclusive, D3 antag -54* and Integrin act MD -63%.
For Cc1ccc(C(=O)/C=C/C(=O)O)cc1 the results were S2 tox inactive, D3 ag 1, IL1B secr inh -6, D3 antag inconclusive and Integrin act MD -13%.
Screening C=CCNCCCOc1ccc(C(C)(C)c2ccccc2)cc1 returned S2 tox inactive, D3 ag -53, IL1B secr inh -89*, ATXN2 expr inh -6%, D3 antag inconclusive and Integrin act MD -54%.
`COc1cc(/C=N/n2c(-c3cc(C)[nH]n3)n[nH]c2=S)cc(OC)c1OC` gave S2 tox inactive, D3 ag -8, IL1B secr inh 35, ATXN2 expr inh 2%, D3 antag -51* and Integrin act MD -4%.
Screening CC1(C(=O)NC2CCCC2)CCC(=O)N1Cc1ccccc1Cl (centres undefined) returned S2 tox inactive, D3 ag -6, IL1B secr inh 9, ATXN2 expr inh 4%, D3 antag 2 and Integrin act MD 5%.
Screening COc1ccc(OC)c(NC(=O)c2cccc(NC(=O)c3ccccc3)c2)c1 returned S2 tox inactive, D3 ag 1, IL1B secr inh -57*, ATXN2 expr inh -34%, D3 antag -13 and Integrin act MD 0%.
For Cc1nn(Cc2ccc(F)cc2)c(Cl)c1/C=N/NC(=O)c1ccccc1 the results were S2 tox inactive, D3 ag 3, IL1B secr inh 23, ATXN2 expr inh 7%, D3 antag 25 and Integrin act MD -16%.
Screening O=C(NCCCSc1ccccc1)c1cnc(Cl)c(Cl)c1 returned S2 tox inactive, D3 ag 0, IL1B secr inh -94*, ATXN2 expr inh -14%, D3 antag 9 and Integrin act MD -12%.
COc1ccc(Cc2nnc(NC(=O)C3CC(=O)N(c4ccc(OC)cc4)C3)s2)cc1 (centres undefined) was read as D3 ag 7, IL1B secr inh 37, ATXN2 expr inh -9%, D3 antag 1 and Integrin act MD 22%.
COc1ccc(CCNS(=O)(=O)CCNC(=O)c2ccc3c(c2)OCO3)cc1OC was read as S2 tox inactive, D3 ag -3, IL1B secr inh 4, ATXN2 expr inh -5%, D3 antag -3 and Integrin act MD -6%.
Screening COc1ccc(C(=O)NN/C=C/C(=O)c2ccc(Br)cc2)cc1 returned S2 tox inconclusive, D3 ag -11, IL1B secr inh 69, D3 antag -29 and Integrin act MD -19%.
For Cc1cc(C)c(NS(=O)(=O)c2ccc3c(c2)NC(=O)CC(=O)N3)c(C)c1 the results were S2 tox inactive, D3 ag 4, IL1B secr inh 16, ATXN2 expr inh -5%, D3 antag 6 and Integrin act MD 7%.
CCc1nc(Nc2cc(OC)ccc2OC)c2oc3ccccc3c2n1 was read as S2 tox inactive, D3 ag 13, IL1B secr inh 10, ATXN2 expr inh -12%, D3 antag 39 and Integrin act MD 0%.
`CC1=C(C#N)C(c2cn(-c3ccccc3)nc2-c2cccs2)C(C#N)=C(C)N1` gave S2 tox inactive, D3 ag 33*, IL1B secr inh -90*, ATXN2 expr inh -24%, D3 antag 26 and Integrin act MD 22%.
`CCn1c2ccccc2c2cc(/C=N/NC(=O)c3cc(O)cc(O)c3)ccc21` gave S2 tox inconclusive, D3 ag 5, IL1B secr inh -106*, ATXN2 expr inh -22%, D3 antag 4 and Integrin act MD 9%.
`COc1ccc2c(C(=O)NCc3ccc4c(c3)OCO4)c(-c3ccc(S(C)(=O)=O)cc3)sc2c1` gave S2 tox 35µM*, D3 ag 4, IL1B secr inh 49, ATXN2 expr inh inconclusive, D3 antag 47 and Integrin act MD 4%.
Screening O=C(COc1ccc2ccccc2c1)NC1CC(=O)N(c2ccc(F)cc2)C1 (centres undefined) returned D3 ag 4.
Screening COC(=O)c1[nH]c2ccc(C)cc2c1NC(=O)C(C)N1CCN(C2CCCCC2)CC1 (centres undefined) returned S2 tox inactive, D3 ag -4, IL1B secr inh 13, ATXN2 expr inh 11%, D3 antag -21 and Integrin act MD -3%.
